PBM binding z-score data for 40 sequences are collected here from the supplement of paper PMC6555819.

The assay has as its system PPARg:RXRa DBDmut IVT, anti-RXR (DBD mutation: RXRa K156A/R161A, NR concentration 270 nM, RXRa partner concentration 90 nM). In words: PBM binding z-score (relative to random genomic background probes); higher = stronger binding; sequences stand for … in GC…GCGATTGACAGCGTAGAATGAAGG
A digest of the protocol:
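For binding z-scores, the reference was random background probes on custom Agilent 4×180K protein-binding microarrays. These arrays were incubated 1 h with ligand-free nuclear receptor dimers in PBS pH 7.4, 2% milk, 0.02% Triton X-100, 1 mM DTT, 0.2 mg/mL BSA and 0.4 mg/ml salmon testes DNA. Fluorescence was scanned after antibody detection of each partner (one per run) and regression-normalized.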
For GCGACTGGGCCATCAGCAGGTTACCATAACTTAA, the PBM binding z-score came out at 2.78.

In the case of CCGACTGGGGCCGAAAGGTTACCATACCATCCGG, the PBM binding z-score is -0.423. For the sequence GCTCGGAGGACAACGTCAGAGCTTTGTCCGTAGA, the PBM binding z-score is -0.91. TCATATTGGTAAAGGTGAAAGTCGAACGATATGA yielded a PBM binding z-score of 1.58.

For the sequence TGAATGAGGTTCAAGATCAGGGAACGTGGCGTCG, the PBM binding z-score is -0.641. Under TAGCCTAGGTCATTCAGGGGCCAGGATAGAAAGC stands 1.12; under AGTCAAAGTTCATCTAGGTAATGTAAGATATGCT, 1.01. Under CGAACTAGGTCACTGACAGGACAGTGAATAGTAA stands 8.19; under GATACAGGGTCAGCTAGAGGCTAGAGTATGGAAA, 0.581; under TCTAGCAGGCCAGAGGGTAACTCAAGAGGTACGG, 0.667. In the case of ATCTCTAGGTAGAGTTCAGTGAAAGATCGATAGA it was 0.277. Sequence TGAATGAGGTTAAAGTTCAGGGAACGTGGCGTCG displayed a PBM binding z-score of 2.35. In the case of TCTATTAGATGATTAGGGCAACCGAAACAGCGGA it was 2.02; in that of ATATGTAGGTTAAGGGTCATTCTGGTTGGTTCGC, 7.57; in that of CGTCCAAGGTCAAAGTTCAGTGAAGAGATGACGG, 3.41. In the case of GTTCGGAGGACAAGGTCAGAGCTTTGTCCGTAGA it was -0.0952; in that of TCGAGTAGGGTACCAATGGGGCATTCAGCTTTCT, 1.51. Under CGAACTAGGTCAAGAACAGTGAATCTCCGCACGC stands 8.01.

For the sequence TCTTGTAGAGCAAAGGTTAAGAAAGCCGAAGCCT, the PBM binding z-score stood at 2.94. In the case of CCGACTGGGCCAAAAAGGTCATTGATGCCGATAA it was 1.65; in that of AAAATGAGGTTACCAAAGATCAGGGAAACGCTTG, 4.97; in that of TCATATAGGTAAACAGGGGAAAGTCCGTAAGTTA, 4.67.

The sequence CCAGAAAGGTGAGAAGGTAACTCAGCCTCGATTA showed a PBM binding z-score of 2.89. In the case of GCTTACGGGTCAAAGGTTATTGCATGAATAGAAT it was 4.96. Under CAAACTAGGTCAAATGTCAAAGTCGAGCCAACCA stands 8.77; under CGAACTAGGTCATCCAGGACAGCGAATACATTGA, 8.26. Under TCATATAGGTAAACAGGTGACAGTCCGTAAGTTA stands 4.87. On to GCAGACAGGTGAAACGCAGGTAACACAGGGTGGC, for which the PBM binding z-score came out at 0.623. In the case of AGAATGAGCTTATACGTAGATCAGGGAAGAAAGT, the PBM binding z-score was -1.19. For TCTGCTAGGTCAGTTGGTAAGCTAACGAGCTGCC, the PBM binding z-score turned out to be 2.46. Under TCTATTAGTTGATGGGCAACCGACGAGTCCGTTT stands 2.03; under ACTACTTGGTCAGCTGAGGTCACACACAATTCGG, 2.16.

For the sequence ATCGAAAGGTCGAGCTGAGTATAGAGAAAGGGAA, the PBM binding z-score was -0.357.

As to TCTGCTAGGTCAGTTGGTCACCTAACGAGCTGCC, the PBM binding z-score turned out to be 2.8.

In the case of CCGACTGGGGCATAAGGTTAGCATAAGCCAGCCC, the PBM binding z-score was 3.03. CGAACTAGGTTAGAACAGGACAGTGAAGGATGAT gave a PBM binding z-score of 5.02.

Turning to ATACCCAGGTGATCGTGAGGTCGTTGATACTAAC, the PBM binding z-score is -0.291. For TAGCCTAGGGCATGCGGGCCAGTATAGTGTCGGC, the PBM binding z-score is -0.968. In the case of ATATGTAGGTTAGCTGTGGTCATTCAGACTAGGC it was 6.97; in that of TCTAGCAGGCCAGAGAGTCACTCAAGAGGTACGG, 0.614.
